Assay outcomes (PubChem BioAssay)
Most compounds without a hit are left out; they make up all but 28% or so of the library.
DAT uptake mod = changed hDAT dopamine uptake under cocaine IC80, either direction, primary screen, cocaine antagonist project, cell-based, LLC-PK1 hDAT, [14C]-dopamine uptake, MLSMR. B-score at 10 µM. LLC-PK1 hDAT cells, [14C]-dopamine uptake with cocaine IC80; actives deviate in either direction. AID 449768, 2010. hit rate 1.3% among 110,000;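 active means Z score or B-score, a plate-position-corrected score, falls beyond the plate's 99.7% confidence bounds, in either direction; inactive means both scores lie inside the 99.7% bounds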;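 further: scored against the spread of the other compound wells on the same plate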
Target sequence (Q01959 whole entry, looked up): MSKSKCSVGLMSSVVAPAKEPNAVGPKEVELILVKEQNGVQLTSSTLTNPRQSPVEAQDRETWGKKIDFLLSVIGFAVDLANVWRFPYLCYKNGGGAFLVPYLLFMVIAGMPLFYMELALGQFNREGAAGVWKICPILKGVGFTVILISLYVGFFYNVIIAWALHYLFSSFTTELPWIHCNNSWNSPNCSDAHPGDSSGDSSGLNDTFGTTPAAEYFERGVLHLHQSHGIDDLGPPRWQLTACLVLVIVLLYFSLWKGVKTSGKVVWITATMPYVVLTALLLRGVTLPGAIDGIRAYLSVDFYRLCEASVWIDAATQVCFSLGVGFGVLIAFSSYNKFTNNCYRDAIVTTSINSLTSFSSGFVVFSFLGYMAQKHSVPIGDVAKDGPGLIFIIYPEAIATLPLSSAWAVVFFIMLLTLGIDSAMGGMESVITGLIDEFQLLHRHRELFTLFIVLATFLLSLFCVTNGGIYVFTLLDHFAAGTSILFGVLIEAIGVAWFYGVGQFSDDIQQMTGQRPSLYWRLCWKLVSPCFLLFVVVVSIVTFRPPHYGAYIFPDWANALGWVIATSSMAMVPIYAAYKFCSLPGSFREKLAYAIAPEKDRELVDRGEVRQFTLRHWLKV
CYP2C9 inh = blockers of cytochrome P450 2C9 activity – biochemical, luminescence, ADME assay, primary screen; AID 777, 2007; hit rate 20% among 96,000; CYP2C9 Supersomes, luciferin-H conversion; inhibition, % at 5 µM;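 active means blocking of liver enzyme CYP2C9 beyond about 50% at 5 µM, limit read from the data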
CYP2C19 inhib = blockers of cytochrome P450 2C19 activity – biochemical, luminescence, ADME assay, primary screen. P33261. CYP2C19 Supersomes, luciferin-H EGE luminescence, 30 min. inhibition, % at 5 µM. hit rate 21% among 96,000;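 active means CYP2C19 inhibition above a set limit at 5 µM in the primary screen, cut at about 50% in these data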;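 further: plate controls were negative control wells for no effect and 2.5 mM tranylcypromine positive control for full effect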
D1 mod = D1 CRE-luciferase signal change, two-sided – cell-based, HEK293 D1, dopamine EC30, D1 allosteric modulator project, primary screen; D(1A) dopamine receptor (Homo sapiens), P21728; dopamine EC30 potentiation; actives deviate in either direction; B-score at 10 µM; hit rate 5.9% among 58,000;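 active means luminescence count or its row- and column-corrected plate score outside the 99.7% band of the plate's sample wells, on either side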
CYP2C19 act = human CYP2C19 activators, primary screen, biochemical, luminescence; Cytochrome P450 2C19 (Homo sapiens), P33261; recombinant CYP2C19, luciferin-H EGE luminescence; stronger effect = higher value; 0 = fully inhibited enzyme, 1 = untreated enzyme; activation factor at 5 µM; 96,000 tested, under 10 active; AID 1025, 2008;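 active means activation factor of at least 2 at 5 µM in the primary screen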;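 further: 0 = wells with 2.5 mM tranylcypromine and 1 = vehicle-only wells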
CYP2C9 act = human CYP2C9 activators, primary screen, biochemical, luminescence; Cytochrome P450 2C9 (Homo sapiens), P11712; recombinant CYP2C9, luciferin-H conversion; stronger effect = higher value; factor 1 = untreated enzyme, 0 = blocked; activation factor at 5 µM; hit rate 1.4% among 96,000; AID 1024, 2008;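 active means activation factor of 2 or more for CYP2C9 at a 5 µM dose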;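 further: 0 = sulfaphenazole-blocked wells and 1 = vehicle-only wells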
Active calls of the source: *.

How did COc1ccc(NC(=O)CC2C(=O)N(c3cccc(OC)c3)C(=O)N2CCC(C)C)cc1 (stereo not drawn) do in these assays?
DAT uptake mod: 0.89; CYP2C9 inh: 62*; CYP2C19 inhib: 66*; CYP2C19 act: 0.3; CYP2C9 act: 0.4

Results for CCn1c(SCC(=O)c2cc(C)n(CC3CCCO3)c2C)nc2ccccc21 (stereo not drawn) ?
DAT uptake mod: -1.2; CYP2C9 inh: 2; CYP2C19 inhib: 76*; D1 mod: -0.36; CYP2C19 act: 0.2; CYP2C9 act: 1

What do the screens show for `Cc1ccc(CNC(=O)CCS(=O)(=O)c2cccc3nsnc23)cc1`?
DAT uptake mod: 0.7; CYP2C9 inh: -22; CYP2C19 inhib: 34; D1 mod: -0.61; CYP2C19 act: 0.7; CYP2C9 act: 1.2

Results for COc1ccc(CCN(Cc2cc3cccc(C)c3[nH]c2=O)C(=O)NC2CCCCC2)cc1OC ?
DAT uptake mod: 0.76; CYP2C9 inh: 75*; CYP2C19 inhib: 66*; CYP2C19 act: 0.3; CYP2C9 act: 0.3

Results for Cc1ccc(NC(=O)CSc2nnc(CCNC(=O)OC(C)(C)C)o2)c(C)c1 ?
DAT uptake mod: -0.094; CYP2C9 inh: 41; CYP2C19 inhib: 11; CYP2C19 act: 0.9; CYP2C9 act: 0.6

Results for COc1ccc(C(C(=O)Nc2ccc(C(C)C)cc2)N(C)C(=O)CNC(C)=O)cc1 (stereo not drawn) ?
DAT uptake mod: 0.96; CYP2C9 inh: 33; CYP2C19 inhib: 24; CYP2C19 act: 0.8; CYP2C9 act: 0.7

What do the screens show for `O=S(=O)(c1cnc[nH]1)N1CCCCCC1`?
DAT uptake mod: 0.17; CYP2C9 inh: 23; CYP2C19 inhib: -1; D1 mod: 0.86; CYP2C19 act: 1; CYP2C9 act: 0.8

What do the screens show for `O=C(CN(C(=O)CNC(=O)c1ccco1)c1ccc(Cl)c(Cl)c1)NC1CCCCC1`?
DAT uptake mod: -0.49; CYP2C9 inh: 89*; CYP2C19 inhib: 86*; D1 mod: -0.00064; CYP2C19 act: 0.1; CYP2C9 act: 0.1

How did Cc1nnc(OC(C)C)c2nn(-c3ccccc3F)c(C)c12 do in these assays?
DAT uptake mod: -0.53; CYP2C9 inh: 89*; CYP2C19 inhib: 51*; CYP2C19 act: 0.5; CYP2C9 act: 0.1

Results for Cc1cc(C)nc(N(C#N)CN2C(=O)c3ccccc3C2=O)n1 ?
DAT uptake mod: -2.1; CYP2C9 inh: -180; CYP2C19 inhib: -5; D1 mod: -0.073; CYP2C19 act: 1.1; CYP2C9 act: 2.8*

Results for CC(NC(=O)CSc1nc2ccccc2c(=O)n1CCCO)c1ccccc1 (stereo not drawn) ?
DAT uptake mod: -0.82; CYP2C9 inh: 90*; CYP2C19 inhib: 72*; D1 mod: 0.2; CYP2C19 act: 0.3; CYP2C9 act: 0.1

Results for Cc1nn(CC#N)c(=O)n1-c1ccccc1F ?
DAT uptake mod: -0.52; CYP2C9 inh: -7; CYP2C19 inhib: -1; CYP2C19 act: 1; CYP2C9 act: 1.1

Results for Cc1c(Cl)cccc1NC(=O)COc1ccc(S(=O)(=O)N2CCOCC2)cc1 ?
DAT uptake mod: 1.1; CYP2C9 inh: 39; CYP2C19 inhib: 11; CYP2C19 act: 0.9; CYP2C9 act: 0.6

What do the screens show for `CC(=O)c1cccc(NC(=O)C2CC(=O)N(Cc3ccccc3)C2)c1` (stereo not drawn)?
DAT uptake mod: -0.084; CYP2C9 inh: 25; CYP2C19 inhib: 34; CYP2C19 act: 0.7; CYP2C9 act: 0.7

What do the screens show for `O=C(c1ccc2nc(N3CCOCC3)sc2c1)N1CCCC1`?
DAT uptake mod: -0.38; CYP2C9 inh: 16; CYP2C19 inhib: 1; D1 mod: 2.3; CYP2C19 act: 1; CYP2C9 act: 0.8

How did CC(c1ccccc1)C1C(C#N)=C(N)OC2=C1C(=O)CC(C)(C)C2 (stereo not drawn) do in these assays?
DAT uptake mod: 2.8*; CYP2C9 inh: 84*; CYP2C19 inhib: 90*; D1 mod: 0.63; CYP2C19 act: 0.1; CYP2C9 act: 0.2

What do the screens show for `Cc1cc(C)n(-c2nc(-c3ccc(Cl)cc3)cs2)n1`?
DAT uptake mod: 1.1; CYP2C9 inh: 3; CYP2C19 inhib: 33; CYP2C19 act: 0.7; CYP2C9 act: 1
